From PubChem BioAssay
A selection: hits, their analogues and other compounds. The true share with any hit is near 3.8%.
HepG2 viability = qHTS for Inhibitors of TGF-b: Cytotox Counterscreen; HepG2 CAGA-GFP viability, ATP luminescence, 18 h; actives 0.76% (n = 410,000); Potency, µM (series often up to 46.1 µM), for the others: at the highest dose activity change, negative = cytotoxicity, actives largely listed as cytotoxic
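CellTiter-Glo luminescence gave cytotoxicity after 18 hours at 37 degrees C. The cells were HepG2 CAGA-GFP in 1% FBS DMEM, stimulated with 500 pg/mL TGF-beta after compound addition. %Activity was normalised to no-cell wells (complete cell-killing) and DMSO (no toxicity), and curves were fitted and classified.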
A549 tox-1 = Nrf2 qHTS screen for inhibitors: counterscreen for cytotoxicity | A549 ARE-Fluc cells, CellTiter-Fluor viability, 18-24 h | Potency, µM (titrated, usually from 46 µM), without a hit: at the top dose activity change, negative = cytotoxicity, most hits filed as inhibitors | actives 0.16% (n = 390,000) | AID 504648, 2011; note: % is set by controls: 0 for no effect and ±100 for the full control effect
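Cytotoxicity counterscreen: CellTiter-Fluor fluorescence was measured in A549 ARE_Fluc cells after 18-24 h of compound exposure in a concentration series. The subsequent BugLite luminescent read reports ARE-luciferase activity.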
TGFb inhibitor = qHTS for Inhibitors of TGF-b; Potency, µM (titrated, usually from 46.1 µM), for the others: at the top dose activity, negative = inhibition, most hits filed as inhibitors; actives 1.2% (n = 410,000); AID 588855, 2011; HepG2 CAGA-GFP TGF-b/SMAD3 reporter, GFP fluorescence, 18 h; TGF-beta stimulated, 500 pg/mL final; note: % is set by controls: 0 for no effect and ±100 for the full control effect; nearly all actives have a fitted effect of over 65% in size
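Per well, imaged GFP fluorescence of HEPG2 CAGA-GFP cells gives the signal; cells get compound, then TGF-beta (500 pg/mL final), 18 h at 37 degrees C; %Activity versus -TGF-beta and +DMSO controls.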
ATXN viability = Viability Counterscreen for Primary qHTS for Inhibitors of ATXN expression; S2 cells (HEK-293 line with an ATXN2-luciferase reporter) viability, CellTiter-Fluor protease fluorescence, 24 h; Potency, µM (titrated, usually from 56.7 µM), most hits filed as cytotoxic; actives 0.49% (n = 400,000); note: nearly all actives have a fitted effect of over 40% in size
Nrf2 inh = Nrf2 qHTS screen for inhibitors; A549 ARE-Fluc reporter, luciferase luminescence, 18-24 h; Potency, µM (titrated, usually from 46 µM), inactives show at the highest dose activity change, negative = inhibition, usual class: inhibitors; actives 2.1% (n = 360,000); note: % is set by controls: 0 for no effect and ±100 for the full control effect; nearly all actives have a fitted effect of over 60% in size
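Nrf2 activity is the BugLite luminescence, read 15 min after reagent at room temperature, following CellTiter-Fluor cytotoxicity readout (30 min, 37C). Compound titrations were applied for 18-24 h to 5000 A549 ARE_Fluc cells/well in 5% FBS OPTI-MEM.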
ATXN2 expr inh = Primary qHTS for Inhibitors of ATXN expression | Potency, µM (highest dose often 57 µM), without a hit: at the highest dose activity change, negative = inhibition, usual class: inhibitors | actives 0.72% (n = 360,000) | HEK-293 ATXN2-luciferase reporter, luminescence, 24 h; note: % is set by controls: 0 for no effect and ±100 for the full control effect; nearly all actives have a fitted effect of over 55% in size
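ATXN2-luciferase reporter cells (luciferase flanked by upstream and downstream ATXN2 gene portions) were treated 24 h at 37 °C with compounds at up to 57 uM. SteadyGlo luminescence gave expression; GF-AFC fluorescence gave viability.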
FLuc counter 3 = Nrf2 qHTS screen for inhibitors: Purified Fluc Biochemical Counterscreen for Hit Validation | actives 4% (n = 1,400) | shares compounds with Nrf2 inh | Potency, µM (titrated, usually from 57.5 µM), inactives show top-dose activity change, negative = inhibition, hits mostly inhibitors | purified firefly luciferase, luminescence inhibition; note: % is set by controls: 0 for no effect and ±100 for the full control effect; nearly all actives have a fitted effect of over 65% in size
Target sequence (P08659 whole entry, looked up): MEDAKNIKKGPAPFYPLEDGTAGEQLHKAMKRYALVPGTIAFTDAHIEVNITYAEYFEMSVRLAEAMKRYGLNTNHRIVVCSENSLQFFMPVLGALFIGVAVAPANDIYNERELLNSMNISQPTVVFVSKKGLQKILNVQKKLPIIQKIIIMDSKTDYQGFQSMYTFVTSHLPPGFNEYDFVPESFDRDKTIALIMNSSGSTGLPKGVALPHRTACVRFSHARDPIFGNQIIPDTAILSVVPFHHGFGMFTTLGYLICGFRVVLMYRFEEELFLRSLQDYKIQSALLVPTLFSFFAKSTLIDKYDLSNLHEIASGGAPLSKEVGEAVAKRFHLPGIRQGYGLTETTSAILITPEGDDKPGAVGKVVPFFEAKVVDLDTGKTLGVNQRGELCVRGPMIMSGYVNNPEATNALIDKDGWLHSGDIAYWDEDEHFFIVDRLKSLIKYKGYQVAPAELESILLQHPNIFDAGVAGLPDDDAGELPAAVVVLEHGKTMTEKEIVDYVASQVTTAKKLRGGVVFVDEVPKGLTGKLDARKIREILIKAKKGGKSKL
A549 tox-2 = Nrf2 qHTS screen for inhibitors: A549 ARE-Fluc Cytotoxicity Counterscreen for Hit Validation; Potency, µM (highest dose often 46.1 µM), for inactives: at the top dose activity change, negative = cytotoxicity, actives largely listed as inhibitors; actives 2% (n = 1,400); shares compounds with Nrf2 inh; A549 ARE-Fluc cells, cytotoxicity counterscreen; AID 720523, 2013;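 note: cells exposed to compounds for 18 to 24 hours; % is set by controls: 0 for no effect and ±100 for the full control effect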
ARE-Fluc inh = Nrf2 qHTS screen for inhibitors: Nrf2 A549 ARE-Fluc Confirmation Assay for Hit Validation. shares compounds with Nrf2 inh. A549 ARE-firefly luciferase reporter, luminescence. Potency, µM (doses to about 46.1 µM), for inactives: at the highest dose activity change, negative = inhibition, most hits filed as inhibitors. actives 74% (n = 1,400). AID 720524, 2013; note: % is set by controls: 0 for no effect and ±100 for the full control effect; nearly all actives have a fitted effect of over 65% in size
* marks the source's active call; other numbers are inactive results; i = inactive; ? = inconclusive; / = no result given. Calls come from the whole dose curve; as a rule, active = well fitted curve in the direction sought with a large enough effect; inconclusive = small, poorly fitted or top-dose-only effect, or another doubt; inactive = no such curve, though single readings can be large; an effect the other way counts as inactive or inconclusive. Potency is the fitted concentration of half-maximal effect.

SMILES	HepG2 viability	A549 tox-1	TGFb inhibitor	ATXN viability	Nrf2 inh	ATXN2 expr inh	FLuc counter 3	A549 tox-2	ARE-Fluc inh
O=C(O)C1CCCN1c1nc(-c2ccc(Cl)c(Cl)c2)cc(C(F)(F)F)n1 (centres undefined)	-13.9%	-13.6%	?	i	7.31µM*	-8.7%	-11.7%	-20.5%	/
COc1ccc(Cn2cc(CN(C)C3CN(Cc4cn(Cc5ccc(OC)cc5)nn4)S(=O)(=O)C3)nn2)cc1 (centres undefined)	/	/	/	i	/	4.0%	/	/	/
O=C(Nc1cccc(S(=O)(=O)Nc2ccc(Cl)cc2)c1)c1ccccn1	-56.0%	?	-31.4%	i	8.2µM*	-23.8%	-8.6%	3.7%	/
COc1cc(C)c(Br)cc1S(=O)(=O)NCc1ccncc1	-27.5%	-6.4%	-20.7%	i	3.26µM*	-19.4%	1.2%	5.5%	-32.4%
Cc1cc(C(C)(C)C)ccc1OCC(=O)N/N=C\c1c(C)n(C)n(-c2ccccc2)c1=O	15.6%	-5.6%	0.6%	i	0.3%	-23.4%	/	/	/
COC(=O)C(NC(=O)c1ccccc1)c1ccccc1 (centres undefined)	9.4%	/	-1.0%	i	16.3%	12.0%	/	/	/
CC1(C)CC2CC(C)(CN2S(=O)(=O)c2ccc(C(=O)Nc3cccc(S(=O)(=O)N4CCOCC4)c3)cc2)C1 (centres undefined)	-22.7%	-1.6%	?	i	2.31µM*	-24.5%	-1.4%	-4.3%	2.06µM*
COc1ccc(C(=O)NCc2nnc(SCC(=O)Nc3ccccc3)n2-c2ccc(F)cc2)cc1	1.5%	-4.2%	?	?	16.1%	-3.7%	/	/	/
COc1ccc2cc3c(N)nn(C(=O)c4ccccc4Cl)c3nc2c1	-25.6%	-2.7%	?	?	9.2µM*	-22.7%	-27.7%	-20.3%	?
O=C(Cn1c(=O)n(-c2ccccc2)c(=O)c2ccc(C(=O)NCc3ccc4c(c3)OCO4)cc21)Nc1ccc(Br)cc1	-25.2%	-3.1%	-11.5%	i	-7.8%	-1.8%	/	/	/
Cc1ccc(-c2csc(NC(=O)c3cccc([N+](=O)[O-])c3)n2)cc1	-4.5%	-4.8%	0.5%	i	?	-19.2%	1.5%	-11.8%	1.46µM*
N#Cc1nc(N2CCCC2)nc(N2CCCC2)n1	-12.1%	-17.6%	0.0%	i	5.17µM*	-32.1%	0.0%	-25.1%	13µM*
CC(=O)c1c(C)[nH]c(C(=O)OCCCCN2C(=O)c3ccccc3C2=O)c1C	-20.4%	-18.5%	-3.3%	?	5.8µM*	-13.7%	1.2%	-5.9%	/
COc1ccc(Cl)cc1NC(=O)C/C(C)=N/NC(=O)c1ccccc1[N+](=O)[O-]	-14.5%	-14.8%	-6.0%	i	-19.5%	-17.7%	/	/	/
O=C(NCCc1ccccc1Cl)c1cc2ccccn2n1	-21.6%	-4.7%	0.0%	/	?	/	/	/	/
CC(CN1CCN(CC(C)C(=O)c2ccccc2)CC1)C(=O)c1ccccc1 (centres undefined)	-27.8%	1.7%	2.5%	i	3.4%	3.3%	/	/	/
O=C(NC1CCCC1)c1ccc2c(=O)n(Cc3ccccc3)c(SCc3ccccc3F)nc2c1	-0.8%	2.4%	-19.3%	/	/	/	/	/	/
COCCCn1c(=O)c2sccc2n(Cc2ccccc2)c1=O	-10.4%	11.8%	-5.5%	i	-24.0%	1.8%	/	/	/
CCCn1c(NC(=O)c2cccc(S(=O)(=O)N3CCCC3)c2)nc2ccccc21	-43.7%	?	14.1µM*	?	7.31µM*	15.8µM*	-13.2%	?	7.31µM*
Cc1ccc(S(=O)(=O)NCc2ccncc2)c(C)c1C	-12.0%	-6.4%	-8.8%	i	1.46µM*	-20.9%	-0.1%	-7.1%	6.51µM*
CC1=Nc2cc(C(=O)NC3CCCCC3)ccc2Sc2ccc(Cl)cc21	-16.0%	-12.1%	?	/	/	/	/	/	/
COc1ccccc1N=c1oc2cc(O)ccc2cc1C(=O)NCC1CCCO1 (centres undefined)	-24.0%	/	1.9%	i	?	-13.2%	-16.2%	0.4%	13µM*
Cc1ccc(C[n+]2ccccc2)cc1	-16.0%	-8.7%	-18.5%	i	5.17µM*	6.5%	1.4%	-1.0%	20.6µM*
CCN1C(=O)CC(C(C)C)N(C2CCCC2)c2nc(Nc3ccc(C(=O)NC4CCN(C)CC4)cc3OC)ncc21 (centres undefined)	-90.5%	?	?	/	-23.2%	?	/	/	/
Cc1ccc(S(=O)(=O)c2cccc(S(=O)(=O)N3CCCC3)c2)cc1S(=O)(=O)N1CCCC1	-16.4%	-25.9%	-13.4%	i	8.2µM*	-17.1%	-0.1%	-10.9%	20.6µM*
CCOC(=O)c1sc2nccc(OC)c2c1N=CNOC	-0.3%	0.1%	2.3%	i	-14.3%	-19.5%	/	/	/
COc1ccc(-c2nc(SCC(=O)Nc3ccc4c(c3)OCO4)c(-c3ccc(F)cc3)[nH]2)cc1OC	-53.4%	-6.4%	?	i	?	-4.4%	/	/	/
Cc1ccc(S(=O)(=O)N2CCC(n3c(C)nc4cccnc43)CC2)c(C)c1	-40.9%	-11.1%	?	?	9.2µM*	?	-1.6%	-9.4%	/
COc1cccc(NC(=O)N(Cc2cn(C)c3ccccc23)C2CCCCC2)c1	-35.7%	?	?	?	3.26µM*	?	-10.6%	?	?
Cc1ccc(N2CCN(S(=O)(=O)N3CCCCC3)CC2)c(C)c1	-14.7%	-14.7%	-1.6%	i	6.51µM*	-4.0%	2.6%	9.1%	9.1%
